PubChem BioAssay AID743314 (Broad Institute, 2014)
Results with a measured potency or affinity are listed apart. Records with an inconclusive call do not appear. Active and inactive are the calls of the source.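 The calls were made as follows: active = fitted half-maximal concentration no higher than twice the top tested dose, in every repeat run; inconclusive = repeat runs disagree, poor fit, or flat partial inhibition; inactive = the rest.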

Target: Endoplasmic reticulum aminopeptidase 1 (Homo sapiens) (UniProt Q9NZ08)
Assay: inhibition of human ERAP1 enzyme activity – biochemical, cherry-pick, set 2, plate reader, dose response (AID 743314)

Sequence of Endoplasmic reticulum aminopeptidase 1 (Homo sapiens) (Q9NZ08 whole entry, looked up): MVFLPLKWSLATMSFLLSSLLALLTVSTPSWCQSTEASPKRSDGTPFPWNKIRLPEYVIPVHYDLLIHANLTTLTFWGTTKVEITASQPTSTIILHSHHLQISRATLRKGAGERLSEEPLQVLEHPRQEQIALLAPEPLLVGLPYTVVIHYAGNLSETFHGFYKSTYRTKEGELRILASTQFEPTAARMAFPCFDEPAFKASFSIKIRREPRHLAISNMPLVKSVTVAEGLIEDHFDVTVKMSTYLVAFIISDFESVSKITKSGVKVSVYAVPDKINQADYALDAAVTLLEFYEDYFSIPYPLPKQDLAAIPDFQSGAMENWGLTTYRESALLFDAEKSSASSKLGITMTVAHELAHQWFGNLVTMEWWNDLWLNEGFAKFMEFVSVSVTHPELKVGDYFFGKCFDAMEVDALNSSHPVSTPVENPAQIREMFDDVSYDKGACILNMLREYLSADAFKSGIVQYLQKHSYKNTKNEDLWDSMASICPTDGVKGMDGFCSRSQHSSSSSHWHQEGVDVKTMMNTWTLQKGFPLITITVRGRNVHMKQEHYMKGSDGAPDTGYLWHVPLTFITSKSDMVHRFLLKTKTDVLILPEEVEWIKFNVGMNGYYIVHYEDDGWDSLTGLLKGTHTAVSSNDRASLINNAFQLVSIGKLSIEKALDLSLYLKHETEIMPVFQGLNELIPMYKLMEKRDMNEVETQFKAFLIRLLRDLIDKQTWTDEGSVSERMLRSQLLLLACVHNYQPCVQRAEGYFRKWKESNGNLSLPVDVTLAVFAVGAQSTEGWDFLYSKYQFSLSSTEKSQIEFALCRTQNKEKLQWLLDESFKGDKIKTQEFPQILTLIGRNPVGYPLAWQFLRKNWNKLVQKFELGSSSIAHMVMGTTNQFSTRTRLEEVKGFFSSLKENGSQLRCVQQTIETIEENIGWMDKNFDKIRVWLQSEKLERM

Compound | outcome
Cc1cc(OCC(=O)NC(Cc2ccc(Cl)cc2)C(=O)O)c2c3c(c(=O)oc2c1)CCCC3 (configuration not stated) | inactive
Cc1cc(=O)oc2cc(OCC(=O)N3CCN(C(C)c4ccccc4)CC3)c(Cl)cc12 (configuration not stated) | inactive
